The values below come from PubChem BioAssay.

“And” between values parts separate entries of the source, which are not always exact repeats. Equal values may be shown once. The source made the active and inactive calls. Unless noted, no rule for the calls is given here.

Experiment [1] can be described thus: circadian clock period modulators, cell-based, LOPAC library, luminescence reporter (AID 2774).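 Also: values are relative to mean of DMSO wells on each plate.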 The note with it: circadian reporter cells, at 7 µM, actives lie on both sides.
In experiment [2] the test system is Hepatitis C virus NS3 helicase. In words: HCV NS3 helicase inhibitors, primary screen, biochemical, fluorescence polarization, LOPAC1280 library (AID 687035; in the data active = inhibition above about 37%). The note with it: Purified HCV NS3 helicase, Cy5-dT15 ssDNA binding fluorescence polarization; stronger effect = higher value; concentration not given here.
Experiment [3] is described as follows: Cy5 fluorescence quenching or enhancement artefacts, artefact control for HCV NS3 helicase inhibitor project, biochemical, LOPAC1280 (AID 687037). The note with it: Cy5-DNA-NS3h complex fluorescence interference counterscreen. (In general: Counterscreens check selectivity or assay interference.)
Experiment [4] has as its system Aerobactin synthetase IucA (Klebsiella pneumoniae). In words: IucA aerobactin synthetase inhibitors, biochemical, Tocris library, absorbance (AID 1345561).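 Also: 100% = enzyme without compound and 0% = no enzyme.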 The note with it: purified IucA enzyme assay, absorbance (OD) read-out; stronger effect = lower value;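 tested at 8 µM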.
A short description of experiment [5]: sensitizers of A549 cells to miR-34 induction, primary screen, imaging, A549 dox-inducible miR-34, nuclei and caspase counts (AID 1347080;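 active = compounds whose cell count with miR-34 switched on is under 0.7 times the count with it off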). The note with it: A549 miR-34 inducible, Hoechst nuclei count, 48 h.
Experiment [6] is described as follows: phospholipid biosynthesis inhibitors in animal cells, primary screen, cell-based, LOPAC library, screen 4 (AID 1347384). The note with it: phospholipid biosynthesis inhibition screen, at 10 µM.
Experiment [7] can be described thus: viability rescue of complex I mutant cybrids, primary screen, cell-based, galactose medium, ATP luminescence (AID 1645843;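 active = z-score of at least 1.8 in each of two replicates, scored against plate mean and spread of sample wells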;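 also: positive z means more ATP and so rescue of galactose-driven cybrid death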). The note with it: complex I mutant cybrid cells, 72 h, stronger effect = higher value.
Experiment [8] in a line: hESC survival regulators, cell-based (AID 493140).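 Also: cells exposed to compounds for four days before counting.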 The note with it: human embryonic stem cell survival screen; stronger effect = higher value.
Experiment [9] is described as follows: liver-stage malaria parasite growth inhibition, primary screen, cell-based, HepG2, luciferase luminescence, HepG2 viability (AID 624349; in the data active = parasite load remaining mostly below about 12%, no sharp cut-off; inactive = mostly above about 10%;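 also: 100% = mean of DMSO negative control wells on the same plate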). The note with it: P. berghei liver stage in HepG2, luciferase luminescence, concentration not given here; parasite load remaining: stronger effect = lower value; viability: measured here: HepG2 viability without parasites.
Experiment [10] in a line: survival rescue of mitochondrial mutant cells in low glucose, primary screen, MELAS cybrids, Rieske KO mouse fibroblasts, CellTiter-Glo (AID 1508586;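 active = mean z-score across replicates of 1.96 or higher in either the MELAS or the Rieske mutant cell line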;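 also: z relative to plate mean and SD of compound and empty wells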). (In ATP-based viability assays light output follows the ATP content of the culture.)
Experiment [11] can be described thus: inhibitors of Cryptococcus chitosan production, flow cytometry, Cibacron Brilliant Red staining (AID 1347148).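 Also: compound exposure lasted three days at 37 degrees C.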 The note with it: Cryptococcus neoformans chitosan, stronger effect = lower value; at 10 µM unless noted. On the technique in general: Flow cytometry measures light scatter and fluorescence of single cells or particles in a stream.
[12] abbreviates: stronger effect = lower value, cell number ratio, induced over uninduced.
[13] abbreviates: measured here: relative caspase fold change +Dox/-Dox.
Where [14] appears, read: measured here: total cells with miR-34 induction, stronger effect = lower value.
[15] abbreviates: measured here: total cells without miR-34 induction.
Where [16] appears, read: MELAS cybrid survival, CellTiter-Glo 48 h, stronger effect = higher value.
Setting [17] is: Rieske KO mouse fibroblast survival, CellTiter-Glo 72 h.

As a reminder, the inhibition is the drop in the measured response relative to a control, in per cent. What is called remaining activity is the signal under treatment as a percentage of the control signal. `COc1ccccc1N1CCN(CCCCN2C(=O)c3ccccc3C2=O)CC1`: the period change in [1] was 0.18 h (inactive). In addition, the inhibition in experiment [2] was -3% (inactive). Also, in experiment [3], the fluorescence ratio (interference) was 1 (inactive). Further, the remaining activity in [4] was 97.1% (inactive). For the same molecule, the fold change in [5] (setting [12]) is 1.11 (inactive) and 0.969 (inactive); in experiment [5] (setting [13]) it was 1.56 and 0.971. In addition, the cell count in experiment [5] (setting [14]) is 9310 and 9300; in experiment [5] (setting [15]) it was 8410 and 9600. In experiment [6], the molecule was classed as inactive. For the same molecule, the z-score in experiment [7] was -0.155 (inactive) and -0.92 (inactive).

Consider `CC(/C=C/c1cccc(Oc2ccc(F)cc2)c1)N(O)C(N)=O` (configuration not stated), for which the period change in experiment [1] is -0.095 h (inactive). Moreover, the inhibition in experiment [2] was 0% (inactive). Besides, the fluorescence ratio (interference) in [3] was 1 (inactive). The remaining activity in experiment [4] was 129% (inactive). In addition, the fold change in experiment [5] (setting [12]) was 1.07 (inactive) and 0.882 (inactive) and 0.954 (inactive); in experiment [5] (setting [13]), 1.69 and 1.06 and 0.78. Besides, the cell count in [5] (setting [14]) is 8210 and 4190 and 6640; in experiment [5] (setting [15]), 7700 and 4750 and 6960. Further, the result in experiment [6] was inactive. Besides, in experiment [7], the z-score is -1.33 (inactive) and -0.775 (inactive).

For orientation: viability means a read-out of living cells in per cent, often relative to untreated cells. `O=C(NCCNCC(O)COc1ccc(O)cc1)N1CCOCC1` (configuration not stated): in experiment [1], the period change is -0.145 h (inactive). Besides, in [8], the survival is 3.92 (inactive). Further, the parasite load remaining in [9] was 67.2% (inactive) and 53.1% (inactive). In addition, in [9], the viability was 92.7% and 101%. In experiment [4], the remaining activity is 86.3% (inactive). Moreover, the fold change in experiment [5] (setting [12]) was 0.933 (inactive) and 0.982 (inactive) and 0.986 (inactive); in experiment [5] (setting [13]) it was 1.12 and 0.678 and 0.984. In addition, the cell count is 9570 and 9500 and 10300 in experiment [5] (setting [14]); 10300 and 9670 and 10400 in experiment [5] (setting [15]). Further, the z-score was 0.558 (inactive) and 0.821 (inactive) in experiment [10] (setting [16]); -0.323 and 0.721 in [10] (setting [17]); 1.45 (inactive) and 0.315 (inactive) in experiment [7].

Regarding `CC(C)[C@@H]1CC[C@@H](C)C[C@@H]1P(=O)(c1ccccc1)c1ccccc1`, the inhibition in [2] is 2% (inactive). Also, the fluorescence ratio (interference) in experiment [3] was 1 (inactive). In experiment [4], the remaining activity was 100% (inactive). The fold change in experiment [5] (setting [12]) is 0.961 (inactive) and 0.925 (inactive); in experiment [5] (setting [13]) it was 0.895 and 1.06. Also, the cell count is 8530 and 7980 in experiment [5] (setting [14]); 8880 and 8620 in [5] (setting [15]). Moreover, in experiment [6], the call was inactive. Further, in experiment [7], the z-score was 0.1 (inactive) and -0.24 (inactive).

As for `Cc1ccc(C(=O)Cn2c3c(sc2=N)CCCC3)cc1`, the remaining activity in experiment [4] is 107% (inactive). Moreover, the fold fluorescence in experiment [11] is 5.78 [at 174.6 µM] (inactive). Besides, the z-score in [10] (setting [16]) is 1.05 (inactive); in experiment [10] (setting [17]), -0.573; in experiment [7] it was -0.225 (inactive).

As for `CN(C)CCCSC(=N)N`, the survival in [8] is 12 (inactive). The parasite load remaining in experiment [9] is 63.2% (inactive). The viability in [9] stood at 78.8%. The remaining activity in [4] is 105% (inactive). The fold change in experiment [5] (setting [12]) was 0.94 (inactive) and 0.947 (inactive); in experiment [5] (setting [13]), 0.889 and 0.696. Moreover, the cell count in experiment [5] (setting [14]) was 8690 and 7530; in experiment [5] (setting [15]), 9240 and 7950. Besides, the z-score in experiment [10] (setting [16]) is 0.388 (inactive); in experiment [10] (setting [17]), -0.104; in experiment [7], -0.34 (inactive).

As to `Brc1c(Br)c(Br)c2n[nH]nc2c1Br`, the parasite load remaining in experiment [9] is 65.4% (inactive). In addition, the viability in experiment [9] stood at 173%. The inhibition in experiment [2] is -6% (inactive). For the same molecule, the fluorescence ratio (interference) in experiment [3] was 1 (inactive). The remaining activity in experiment [4] was 108% (inactive). For the same molecule, the fold change is 1.03 (inactive) and 1.02 (inactive) in experiment [5] (setting [12]); 1.41 and 1.13 in [5] (setting [13]). For the same molecule, the cell count in experiment [5] (setting [14]) was 10300 and 7940; in experiment [5] (setting [15]), 9970 and 7790. In addition, in experiment [6], the molecule was classed as inactive. Also, the z-score in experiment [7] is -0.92 (inactive) and -0.58 (inactive).

As to `CN/C(=C/[N+](=O)[O-])NCCSCc1ccc(CN(C)C)o1`, the parasite load remaining in experiment [9] is 43.4% (inactive) and 51.6% (inactive). In [9], the viability was 47.5% and 107%. In addition, in experiment [4], the remaining activity is 114% (inactive). In addition, the fold change in [5] (setting [12]) was 0.9 (inactive) and 0.849 (inactive) and 0.891 (inactive); in experiment [5] (setting [13]) it was 0.927 and 0.503 and 1.27. The cell count in experiment [5] (setting [14]) was 8480 and 7980 and 9140; in experiment [5] (setting [15]), 9410 and 10300. The z-score was -0.0746 (inactive) and -0.291 (inactive) in experiment [10] (setting [16]); -0.171 and 0.538 in experiment [10] (setting [17]); -0.09 (inactive) and 0.3 (inactive) in [7].

On to `Clc1ccc2c(c1)N=C(N1CCNCC1)c1ccccc1N2`, for which, in experiment [2], the inhibition is -2% (inactive). Moreover, in experiment [3], the fluorescence ratio (interference) is 1 (inactive). In addition, the remaining activity in experiment [4] was 102% (inactive). Besides, the fold change in experiment [5] (setting [12]) is 1.02 (inactive) and 0.994 (inactive); in experiment [5] (setting [13]) it was 1.15 and 0.797. Further, the cell count in experiment [5] (setting [14]) is 7100 and 7380; in experiment [5] (setting [15]) it was 6990 and 7420. Moreover, the molecule was classed as inactive in [6]. Also, the z-score in experiment [7] is -0.785 (inactive) and -0.84 (inactive).
